Experiment in all cases: DAPPL (digital affinity profiling via proximity ligation, sequencing); 10 mM Tris-HCl pH 7.5, 50 mM NaCl, 1 mM DTT, 4% glycerol, room temperature, 30 min; GST-TFs on glutathione beads, 16-mer random dsDNA library, 0.1% formaldehyde crosslink after washing; high values mean tight binding
The target of one assay is T1, FEV (Homo sapiens, UniProt Q99581 1-238).
T1 sequence: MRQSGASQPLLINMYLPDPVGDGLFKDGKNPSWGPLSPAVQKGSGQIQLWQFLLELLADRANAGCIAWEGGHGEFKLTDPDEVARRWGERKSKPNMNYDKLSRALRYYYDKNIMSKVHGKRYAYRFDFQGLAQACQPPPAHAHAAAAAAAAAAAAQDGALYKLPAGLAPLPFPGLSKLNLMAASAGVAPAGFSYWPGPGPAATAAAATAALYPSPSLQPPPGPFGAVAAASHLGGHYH
Conditions: protein: recombinant; tags: N-terminal GST; dsDNA, one strand shown. The gist of the method: (§1)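 Human transcription factors carrying a GST fusion were produced in yeast, bound to glutathione beads, tagged with DNA barcodes and pooled together with a tag-only sample. Each pool was held with 200 nmole of a random double-stranded 16-mer DNA library in Tris/NaCl/DTT/glycerol buffer for 30 min at room temperature, then washed, crosslinked in 0.1% formaldehyde, proximity-ligated with BsaI/T4 ligase (1 h, 37 °C), PCR-amplified and sequenced on an Illumina NextSeq500. Binding signal is the read frequency of each hexamer for a given factor divided by its frequency in the tag-only sample.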

A further assay deals with ETV5 (Homo sapiens, UniProt P41161 1-510). The conditions noted are these: protein: recombinant; tags: N-terminal GST; dsDNA, one strand shown. The gist of the method:
as §1

A further assay deals with HSF1 (Homo sapiens, UniProt Q00613 1-529). The conditions noted are these: protein: recombinant; tags: N-terminal GST; chain copies: 3; dsDNA, one strand shown. A digest of the protocol: as §1
HSF1, sequence (Q00613 whole entry): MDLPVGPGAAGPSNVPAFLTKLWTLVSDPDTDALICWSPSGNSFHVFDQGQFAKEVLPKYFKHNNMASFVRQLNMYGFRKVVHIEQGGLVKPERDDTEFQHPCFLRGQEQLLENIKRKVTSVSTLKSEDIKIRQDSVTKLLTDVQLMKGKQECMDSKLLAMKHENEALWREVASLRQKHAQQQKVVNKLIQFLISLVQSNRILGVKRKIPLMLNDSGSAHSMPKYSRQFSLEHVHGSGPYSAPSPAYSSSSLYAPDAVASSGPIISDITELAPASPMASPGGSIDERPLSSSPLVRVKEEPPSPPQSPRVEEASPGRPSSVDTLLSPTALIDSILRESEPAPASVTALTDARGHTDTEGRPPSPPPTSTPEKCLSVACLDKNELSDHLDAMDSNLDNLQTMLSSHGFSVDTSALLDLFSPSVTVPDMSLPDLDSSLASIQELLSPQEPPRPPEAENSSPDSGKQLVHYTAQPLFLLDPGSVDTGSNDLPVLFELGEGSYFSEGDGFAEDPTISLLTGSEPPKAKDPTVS
For the next assay, the target named is T2, SPIC (Homo sapiens, UniProt Q8N5J4 1-248).
T2 sequence: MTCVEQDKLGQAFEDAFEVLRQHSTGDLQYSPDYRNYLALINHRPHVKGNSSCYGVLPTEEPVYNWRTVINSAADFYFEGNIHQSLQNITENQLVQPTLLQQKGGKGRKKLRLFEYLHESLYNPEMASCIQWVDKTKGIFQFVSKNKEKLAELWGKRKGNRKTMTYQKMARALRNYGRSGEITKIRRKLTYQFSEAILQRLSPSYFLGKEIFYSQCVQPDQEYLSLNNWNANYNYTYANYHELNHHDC
Conditions: protein: recombinant; tags: N-terminal GST; dsDNA, one strand shown. A digest of the protocol:
as §1

In another assay the target is ELF4 (Homo sapiens, UniProt Q99607 1-663). The conditions noted are these: protein: recombinant; tags: N-terminal GST; dsDNA, one strand shown. The gist of the method:
as §1

Another assay concerns the target T3, ELK4 (Homo sapiens, UniProt P28324-2 1-405).
T3 sequence: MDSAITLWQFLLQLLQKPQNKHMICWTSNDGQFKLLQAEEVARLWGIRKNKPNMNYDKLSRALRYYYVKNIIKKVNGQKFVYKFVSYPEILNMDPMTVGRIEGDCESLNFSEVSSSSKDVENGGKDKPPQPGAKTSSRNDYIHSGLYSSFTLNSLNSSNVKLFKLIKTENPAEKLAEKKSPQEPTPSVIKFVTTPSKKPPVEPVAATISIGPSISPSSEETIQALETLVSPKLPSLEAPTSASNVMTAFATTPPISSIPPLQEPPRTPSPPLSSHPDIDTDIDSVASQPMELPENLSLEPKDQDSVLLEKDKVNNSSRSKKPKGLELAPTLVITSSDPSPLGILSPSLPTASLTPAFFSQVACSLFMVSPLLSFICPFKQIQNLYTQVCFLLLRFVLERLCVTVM
The conditions noted are these: protein: recombinant; tags: N-terminal GST; dsDNA, one strand shown. The gist of the method:
as §1

The target of a further assay is T4, ETV2 (Homo sapiens, UniProt O00321 1-342).
T4 sequence: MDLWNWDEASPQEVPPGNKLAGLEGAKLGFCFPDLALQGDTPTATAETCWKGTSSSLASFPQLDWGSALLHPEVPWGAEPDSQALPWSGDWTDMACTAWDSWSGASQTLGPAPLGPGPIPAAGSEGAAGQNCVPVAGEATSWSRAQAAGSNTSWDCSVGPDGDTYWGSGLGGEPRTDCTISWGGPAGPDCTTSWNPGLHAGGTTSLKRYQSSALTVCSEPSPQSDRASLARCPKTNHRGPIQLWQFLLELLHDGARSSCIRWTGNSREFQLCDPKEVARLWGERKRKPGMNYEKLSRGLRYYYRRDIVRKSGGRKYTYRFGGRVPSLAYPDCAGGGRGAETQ
The conditions noted are these: protein: recombinant; tags: N-terminal GST; dsDNA, one strand shown. The gist of the method: as §1

The next assay has as its target T5, ELF3 (Homo sapiens, UniProt P78545 1-371).
T5 sequence: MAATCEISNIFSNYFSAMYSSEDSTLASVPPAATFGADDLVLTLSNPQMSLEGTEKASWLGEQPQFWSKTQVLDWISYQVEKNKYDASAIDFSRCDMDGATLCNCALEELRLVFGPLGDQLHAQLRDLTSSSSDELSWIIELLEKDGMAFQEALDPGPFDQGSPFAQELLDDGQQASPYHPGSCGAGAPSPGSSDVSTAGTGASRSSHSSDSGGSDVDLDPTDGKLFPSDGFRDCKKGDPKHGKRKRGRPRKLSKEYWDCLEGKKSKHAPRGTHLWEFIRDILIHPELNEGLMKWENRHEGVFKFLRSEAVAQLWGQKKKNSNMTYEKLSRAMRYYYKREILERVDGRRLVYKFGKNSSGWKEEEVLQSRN
Conditions: protein: recombinant; tags: N-terminal GST; dsDNA, one strand shown. The gist of the method: as §1

In another assay the target is CRX (Homo sapiens, UniProt O43186 1-299). The conditions noted are these: protein: recombinant; tags: N-terminal GST; dsDNA, one strand shown. A digest of the protocol: as §1
CRX, sequence (O43186 whole entry): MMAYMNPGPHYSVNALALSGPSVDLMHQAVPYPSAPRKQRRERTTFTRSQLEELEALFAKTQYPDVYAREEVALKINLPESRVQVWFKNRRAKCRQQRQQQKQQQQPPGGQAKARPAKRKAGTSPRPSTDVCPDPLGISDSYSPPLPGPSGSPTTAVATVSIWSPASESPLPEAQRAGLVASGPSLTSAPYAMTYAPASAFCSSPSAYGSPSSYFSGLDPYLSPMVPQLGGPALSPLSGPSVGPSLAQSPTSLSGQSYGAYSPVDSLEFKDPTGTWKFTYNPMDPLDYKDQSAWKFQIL
The next assay addresses ETV1 (Homo sapiens, UniProt P50549 1-477). Conditions: protein: recombinant; tags: N-terminal GST; dsDNA, one strand shown. The gist of the method:
as §1

A further assay addresses T6, ERF (Homo sapiens, UniProt P50548 1-548).
T6 sequence: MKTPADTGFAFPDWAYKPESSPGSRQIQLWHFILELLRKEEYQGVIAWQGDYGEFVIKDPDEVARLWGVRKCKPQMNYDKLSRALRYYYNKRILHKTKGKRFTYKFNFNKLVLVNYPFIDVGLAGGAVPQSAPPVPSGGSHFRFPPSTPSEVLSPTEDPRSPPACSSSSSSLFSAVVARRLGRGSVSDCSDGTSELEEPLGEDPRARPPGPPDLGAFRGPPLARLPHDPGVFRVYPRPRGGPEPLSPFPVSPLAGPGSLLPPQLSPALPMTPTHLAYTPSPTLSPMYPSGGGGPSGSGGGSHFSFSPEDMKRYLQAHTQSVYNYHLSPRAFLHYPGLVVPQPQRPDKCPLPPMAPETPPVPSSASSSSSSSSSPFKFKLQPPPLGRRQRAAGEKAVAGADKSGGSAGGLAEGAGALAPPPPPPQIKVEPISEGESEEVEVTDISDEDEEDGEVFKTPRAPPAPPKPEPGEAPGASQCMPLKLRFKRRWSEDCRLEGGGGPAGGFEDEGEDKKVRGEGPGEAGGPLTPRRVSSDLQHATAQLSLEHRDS
Conditions: protein: recombinant; tags: N-terminal GST; dsDNA, one strand shown. The gist of the method:
as §1

The next assay concerns the target T7, ETV3L (Homo sapiens, UniProt Q6ZN32 1-361).
T7 sequence: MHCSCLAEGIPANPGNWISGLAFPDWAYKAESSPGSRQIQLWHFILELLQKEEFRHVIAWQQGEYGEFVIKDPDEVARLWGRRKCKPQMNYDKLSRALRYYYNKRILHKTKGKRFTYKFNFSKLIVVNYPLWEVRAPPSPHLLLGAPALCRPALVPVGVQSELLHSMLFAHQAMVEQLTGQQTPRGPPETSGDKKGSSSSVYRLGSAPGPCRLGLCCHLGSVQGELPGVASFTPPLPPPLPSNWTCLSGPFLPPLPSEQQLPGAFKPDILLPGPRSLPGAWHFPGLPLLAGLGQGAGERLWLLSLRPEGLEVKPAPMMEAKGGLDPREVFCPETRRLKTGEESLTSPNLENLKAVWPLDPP
Conditions: protein: recombinant; tags: N-terminal GST; dsDNA, one strand shown. A digest of the protocol:
as §1

The target of another assay is T8, ETS2 (Homo sapiens, UniProt P15036 1-469).
T8 sequence: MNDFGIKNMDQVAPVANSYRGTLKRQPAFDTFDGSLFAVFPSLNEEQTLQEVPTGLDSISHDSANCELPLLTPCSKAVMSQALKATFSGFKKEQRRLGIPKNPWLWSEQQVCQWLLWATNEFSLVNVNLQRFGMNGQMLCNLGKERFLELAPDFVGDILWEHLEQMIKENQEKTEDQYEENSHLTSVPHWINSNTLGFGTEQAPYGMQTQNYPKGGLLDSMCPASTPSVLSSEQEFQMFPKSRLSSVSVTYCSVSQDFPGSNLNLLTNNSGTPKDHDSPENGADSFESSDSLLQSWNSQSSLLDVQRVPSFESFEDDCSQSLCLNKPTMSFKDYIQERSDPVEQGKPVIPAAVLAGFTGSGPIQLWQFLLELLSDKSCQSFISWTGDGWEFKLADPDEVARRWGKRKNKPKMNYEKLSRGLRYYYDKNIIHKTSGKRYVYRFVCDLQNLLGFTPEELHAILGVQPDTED
Conditions: protein: recombinant; tags: N-terminal GST; dsDNA, one strand shown. A digest of the protocol:
as §1

Another assay concerns the target T9, SPDEF (Homo sapiens, UniProt O95238 1-335).
T9 sequence: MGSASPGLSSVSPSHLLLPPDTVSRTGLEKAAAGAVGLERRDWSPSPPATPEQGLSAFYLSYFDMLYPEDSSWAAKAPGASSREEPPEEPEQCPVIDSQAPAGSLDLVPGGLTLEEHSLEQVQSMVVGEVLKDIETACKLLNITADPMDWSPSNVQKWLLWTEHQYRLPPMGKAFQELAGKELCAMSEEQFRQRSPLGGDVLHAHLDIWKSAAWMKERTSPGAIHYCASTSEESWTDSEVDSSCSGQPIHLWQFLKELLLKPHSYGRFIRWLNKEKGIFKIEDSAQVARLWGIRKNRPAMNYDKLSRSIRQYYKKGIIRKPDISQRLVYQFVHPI
The conditions noted are these: protein: recombinant; tags: N-terminal GST; dsDNA, one strand shown. A digest of the protocol: as §1

For a further assay, the target named is T10, ETV7 (Homo sapiens, UniProt Q9Y603 1-341).
T10 sequence: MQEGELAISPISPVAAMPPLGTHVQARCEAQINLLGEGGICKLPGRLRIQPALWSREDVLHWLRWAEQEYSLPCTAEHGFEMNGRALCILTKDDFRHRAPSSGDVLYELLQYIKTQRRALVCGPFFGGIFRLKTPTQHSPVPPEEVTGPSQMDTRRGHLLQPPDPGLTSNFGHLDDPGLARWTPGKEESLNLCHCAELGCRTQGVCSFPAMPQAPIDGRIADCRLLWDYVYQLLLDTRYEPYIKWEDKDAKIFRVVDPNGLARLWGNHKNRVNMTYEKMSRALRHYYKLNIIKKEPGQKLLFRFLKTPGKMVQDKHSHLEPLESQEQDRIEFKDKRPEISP
The conditions noted are these: protein: recombinant; tags: N-terminal GST; dsDNA, one strand shown. The gist of the method:
as §1

The next assay addresses T11, ELF5 (Homo sapiens, UniProt Q9UKW6-2 1-255).
T11 sequence: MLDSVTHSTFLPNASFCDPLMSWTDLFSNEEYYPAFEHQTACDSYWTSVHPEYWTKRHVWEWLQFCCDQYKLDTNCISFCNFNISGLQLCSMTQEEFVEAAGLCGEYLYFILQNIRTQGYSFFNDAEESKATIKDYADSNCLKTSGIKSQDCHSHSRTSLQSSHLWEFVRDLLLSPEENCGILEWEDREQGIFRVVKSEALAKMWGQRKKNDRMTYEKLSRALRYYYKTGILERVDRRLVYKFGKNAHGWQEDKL
The conditions noted are these: protein: recombinant; tags: N-terminal GST; dsDNA, one strand shown. The gist of the method: as §1

The next assay has as its target T12, ETV3 (Homo sapiens, UniProt P41162-2 1-143).
T12 sequence: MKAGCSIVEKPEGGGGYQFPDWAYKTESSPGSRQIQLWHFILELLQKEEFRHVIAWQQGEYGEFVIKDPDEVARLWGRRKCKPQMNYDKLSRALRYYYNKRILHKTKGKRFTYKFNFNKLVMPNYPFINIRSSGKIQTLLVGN
Conditions: protein: recombinant; tags: N-terminal GST; dsDNA, one strand shown. A digest of the protocol: as §1

A further assay deals with ETV6 (Homo sapiens, UniProt P41212 1-452). The conditions noted are these: protein: recombinant; tags: N-terminal GST; dsDNA, one strand shown. A digest of the protocol:
as §1

ELF4, sequence (Q99607 whole entry): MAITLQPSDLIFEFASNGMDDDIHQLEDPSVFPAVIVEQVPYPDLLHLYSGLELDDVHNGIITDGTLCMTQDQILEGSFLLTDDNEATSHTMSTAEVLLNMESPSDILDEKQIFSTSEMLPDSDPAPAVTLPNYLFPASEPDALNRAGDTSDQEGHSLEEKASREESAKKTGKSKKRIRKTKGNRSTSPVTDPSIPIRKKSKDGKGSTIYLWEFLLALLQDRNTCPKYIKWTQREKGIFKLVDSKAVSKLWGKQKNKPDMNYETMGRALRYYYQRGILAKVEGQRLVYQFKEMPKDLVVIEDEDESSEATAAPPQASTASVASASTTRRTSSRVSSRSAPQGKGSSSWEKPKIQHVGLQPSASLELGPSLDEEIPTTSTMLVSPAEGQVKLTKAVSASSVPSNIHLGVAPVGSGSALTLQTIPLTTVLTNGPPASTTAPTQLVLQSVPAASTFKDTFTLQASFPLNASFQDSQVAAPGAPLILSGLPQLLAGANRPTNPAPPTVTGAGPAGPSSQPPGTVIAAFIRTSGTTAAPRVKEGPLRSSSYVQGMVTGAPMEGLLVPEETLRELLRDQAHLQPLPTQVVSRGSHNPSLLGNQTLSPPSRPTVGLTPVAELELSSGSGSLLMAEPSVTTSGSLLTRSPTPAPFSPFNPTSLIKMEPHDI
ETV5, sequence (P41161 whole entry): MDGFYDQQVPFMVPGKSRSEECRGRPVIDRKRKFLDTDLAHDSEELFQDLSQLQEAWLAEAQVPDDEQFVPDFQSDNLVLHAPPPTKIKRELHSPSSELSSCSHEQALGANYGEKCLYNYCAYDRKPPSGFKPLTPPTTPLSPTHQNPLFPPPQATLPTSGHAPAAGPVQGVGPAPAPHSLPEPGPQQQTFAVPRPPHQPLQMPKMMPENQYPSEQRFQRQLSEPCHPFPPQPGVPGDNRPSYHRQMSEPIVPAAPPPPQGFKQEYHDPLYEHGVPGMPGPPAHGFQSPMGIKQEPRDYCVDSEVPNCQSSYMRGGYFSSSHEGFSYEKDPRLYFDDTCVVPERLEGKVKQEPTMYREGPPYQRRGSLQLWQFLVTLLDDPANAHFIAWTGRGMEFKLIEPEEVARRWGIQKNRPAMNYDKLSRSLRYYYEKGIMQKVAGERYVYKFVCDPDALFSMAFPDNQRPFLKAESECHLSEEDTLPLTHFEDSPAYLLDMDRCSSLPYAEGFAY
ETV6, sequence (P41212 whole entry): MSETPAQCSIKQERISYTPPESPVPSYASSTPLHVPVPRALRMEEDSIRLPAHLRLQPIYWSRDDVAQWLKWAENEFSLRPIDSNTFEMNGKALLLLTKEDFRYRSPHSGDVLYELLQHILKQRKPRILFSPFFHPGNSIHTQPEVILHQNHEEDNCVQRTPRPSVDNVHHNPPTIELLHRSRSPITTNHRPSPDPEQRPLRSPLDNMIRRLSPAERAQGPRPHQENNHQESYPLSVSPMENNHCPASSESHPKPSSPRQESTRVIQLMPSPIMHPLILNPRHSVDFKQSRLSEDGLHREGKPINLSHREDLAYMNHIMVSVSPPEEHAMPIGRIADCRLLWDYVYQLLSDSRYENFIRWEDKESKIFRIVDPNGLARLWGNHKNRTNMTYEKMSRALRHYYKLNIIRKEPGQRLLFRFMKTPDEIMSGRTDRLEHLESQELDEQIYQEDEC
ETV1, sequence (P50549 whole entry): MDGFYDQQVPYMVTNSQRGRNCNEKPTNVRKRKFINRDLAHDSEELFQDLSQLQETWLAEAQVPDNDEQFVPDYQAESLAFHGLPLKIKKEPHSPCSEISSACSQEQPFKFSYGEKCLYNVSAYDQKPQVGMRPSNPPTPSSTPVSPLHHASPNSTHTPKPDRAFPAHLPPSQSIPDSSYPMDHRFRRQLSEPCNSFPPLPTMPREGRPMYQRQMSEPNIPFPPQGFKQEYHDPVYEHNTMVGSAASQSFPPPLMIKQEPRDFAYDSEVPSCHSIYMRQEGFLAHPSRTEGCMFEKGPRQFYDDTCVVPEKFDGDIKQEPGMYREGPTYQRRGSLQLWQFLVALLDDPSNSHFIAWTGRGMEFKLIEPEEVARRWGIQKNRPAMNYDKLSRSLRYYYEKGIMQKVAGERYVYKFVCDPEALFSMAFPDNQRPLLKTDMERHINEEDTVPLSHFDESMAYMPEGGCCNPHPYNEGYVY

For the sequence CTATTC, the binding signal with FEV is 1.28 fold enrichment (6-mer frequency, TF over GST control); in the assay with ETV5 it was 1.35 fold enrichment (6-mer frequency, TF over GST control); in the assay with HSF1 it was 1.57 fold enrichment (6-mer frequency, TF over GST control); with SPIC, 1.49 fold enrichment (6-mer frequency, TF over GST control); in the assay with ELF4 it was 1.26 fold enrichment (6-mer frequency, TF over GST control); in the assay with ELK4 it was 1.32 fold enrichment (6-mer frequency, TF over GST control). In addition, the binding signal in the assay with ETV2 is 1.37 fold enrichment (6-mer frequency, TF over GST control); with ELF3 it was 1.38 fold enrichment (6-mer frequency, TF over GST control); in the assay with CRX it was 1.16 fold enrichment (6-mer frequency, TF over GST control); in the assay with ETV1, 1.28 fold enrichment (6-mer frequency, TF over GST control); with ERF, 1.33 fold enrichment (6-mer frequency, TF over GST control); in the assay with ETV3L, 1.4 fold enrichment (6-mer frequency, TF over GST control). Besides, the binding signal is 1.32 fold enrichment (6-mer frequency, TF over GST control) in the assay with ETS2; 1.41 fold enrichment (6-mer frequency, TF over GST control) with SPDEF; 1.34 fold enrichment (6-mer frequency, TF over GST control) with ETV7; 1.29 fold enrichment (6-mer frequency, TF over GST control) with ELF5; 1.33 fold enrichment (6-mer frequency, TF over GST control) in the assay with ETV3; 1.4 fold enrichment (6-mer frequency, TF over GST control) with ETV6.

These data come from publication PMC7862700, “An all-to-all approach to the identification of sequence-specific readers for epigenetic DNA modifications on cytosine”.
